PubChem BioAssay (NCATS)
Inconclusive results are not listed. Activity calls are given as the source filed them. Calls follow the shape of the dose curve; as a rule, active = well fitted cell-killing curve with a large enough effect; inconclusive = small, poorly fitted or top-dose-only effect, or effect the other way; inactive = no such curve, though single readings can be large or run the other way.

Experiment: Quantitative High-Throughput drug screen in 47 multiple myeloma cell lines against the NCATS MIPE library collection: XG6_PLB cell viability assay (AID 1919865); also: nearly all actives have a fitted effect of over 40% in size;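 as to viability (% of control): 100% = DMSO-only wells and 0% = media-only wells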
Details: XG6 myeloma viability, CellTiter-Glo ATP luminescence, 48 h; series mostly up to 45.8 µM; viability (% of control): at the top concentration
Summary of the method: (§1)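 Plated at 500 cells per well, myeloma lines received MIPE 4.0 compounds by pin tool. Following 48 h culture at 37 °C, CellTiter-Glo luminescence gave viability relative to DMSO and media-only controls.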
Potency is read from the fitted curve at half-maximal effect.

| SMILES | viability (% of control) | Potency |
| --- | --- | --- |
| CC(O)C1C(=O)N2C(C(=O)O)=C(SC3CNC(C(=O)N(C)C)C3)C(C)C12 (configuration not stated) | 82.5% (inactive) |  |
| COc1cc2c(Oc3ccc4[nH]c(C)cc4c3F)ncnc2cc1OCCCN1CCCC1 |  | 2.35 µM (active) |
| COc1cc(-c2nn(C3CCC(N4CCN(C(C)=O)CC4)CC3)c3ncnc(N)c23)ccc1NC(=O)c1cc2ccccc2n1C (configuration not stated) |  | 1.66 µM (active) |
| Cc1cn2c(-c3cn[nH]c3)cnc2c(Nc2ccc(C(=O)N3CCNCC3)cc2F)n1 |  | 2.96 µM (active) |
| NCC(=O)Nc1ccc(-n2nc(C(F)(F)F)cc2-c2ccc3c(ccc4ccccc43)c2)cc1 |  | 18.7 µM (active) |
| Cc1c(NC(=O)OC[C@@H]2COCCN2)cn2ncnc(Nc3ccc4c(cnn4Cc4cccc(F)c4)c3)c12 |  | 0.0372 µM (active) |
| Cc1cnc(-c2cnc(NCCNc3ccc(C#N)cn3)nc2-c2ccc(Cl)cc2Cl)[nH]1 |  | 6.62 µM (active) |
| COc1cc(C(=O)NS(=O)(=O)c2ccccc2C)ccc1Cc1cn(C)c2ccc(NC(=O)OC3CCCC3)cc12 |  | 14.8 µM (active) |
| COC(=O)Nc1ccc(-c2nc(N3CCOCC3)c3cnn(C4CCN(Cc5cccnc5)CC4)c3n2)cc1 |  | 0.0118 µM (active) |
| COc1ccc2c(OCc3nnc4ccc(-c5ccccc5)nn34)ccnc2c1 |  | 0.469 µM (active) |

Experiment: Quantitative High-Throughput drug screen in 47 multiple myeloma cell lines against the NCATS MIPE library collection: XG1_PLB cell viability assay (AID 1919866); also: nearly all actives have a fitted effect of over 35% in size
Details: CellTiter-Glo ATP, 48 h; series mostly up to 45.8 µM; viability: at the top concentration
Summary of the method: as §1

| SMILES | Potency | viability |
| --- | --- | --- |
| CC(C)(O)c1cc2nc(-c3cnc(N)nc3)nc(N3CCOCC3)c2s1 | 0.118 µM (active) |  |
| O=C(C=Cc1c(C(=O)O)[nH]c2cc(Cl)cc(Cl)c12)Nc1ccccc1 |  | 128% (inactive) |
| Cc1[nH]c2ccccc2c1CCNCc1ccc(C=CC(=O)NO)cc1 | 0.105 µM (active) |  |
| CCNC(=O)Nc1ccc2ncc(Nc3ccc(C)cc3)nc2n1 | 0.332 µM (active) |  |
| COc1cccc(Nc2c(C(N)=O)cnc3c(C)cc(S(=O)(=O)c4cccc(C(=O)N(C)C)c4)cc23)c1 |  | 127% [at 23.2 µM] (inactive) |
| Cc1cc(Nc2cc(N3CCN(C)CC3)nc(C=Cc3ccccc3)n2)n[nH]1 | 4.81 µM (active) |  |
| CC(C)[C@H](C(=O)Nc1ccc(C(=O)NO)cc1)c1ccccc1 | 0.833 µM (active) |  |
| Nc1ccn([C@@H]2O[C@H](CO)[C@H](O)C2(F)F)c(=O)n1 | 0.0209 µM (active) |  |
| CN(C)c1nc(Cc2ccc(NC(=O)c3ccc4ccccc4c3)cc2)nc(Cl)c1CC(=O)O |  | 110% (inactive) |
| COC(=O)Nc1nc2ccc(C(=O)c3ccc(F)cc3)cc2[nH]1 | 0.332 µM (active) |  |
| O=C(CCCCCCC(=O)Nc1ccc([C@H]2O[C@@H](CSc3nc(-c4ccccc4)c(-c4ccccc4)o3)C[C@@H](c3ccc(CO)cc3)O2)cc1)NO | 10.5 µM (active) |  |
| Nc1ccc(S(=O)(=O)Nc2ncccn2)cc1 |  | 121% (inactive) |
| CC(O)C1C(=O)N2C(C(=O)O)=C(SC3CNC(C(=O)N(C)C)C3)C(C)C12 (configuration not stated) |  | 92.2% (inactive) |
| COc1cc(-c2nn(C3CCC(N4CCN(C(C)=O)CC4)CC3)c3ncnc(N)c23)ccc1NC(=O)c1cc2ccccc2n1C (configuration not stated) | 0.332 µM (active) |  |
| Cc1cn2c(-c3cn[nH]c3)cnc2c(Nc2ccc(C(=O)N3CCNCC3)cc2F)n1 | 3.72 µM (active) |  |
| COc1c(OCCCN2CCOCC2)ccc2c3n(c(=NC(=O)c4cnc(N)nc4)nc12)CCN3 | 1.44 µM (active) |  |
| Cc1c(Cn2c(C)nc3c(C(=O)O)cc(N4CCOCC4)cc32)cccc1C(F)(F)F | 0.743 µM (active) |  |
| NCC(=O)Nc1ccc(-n2nc(C(F)(F)F)cc2-c2ccc3c(ccc4ccccc43)c2)cc1 | 16.6 µM (active) |  |
| Cc1c(NC(=O)OC[C@@H]2COCCN2)cn2ncnc(Nc3ccc4c(cnn4Cc4cccc(F)c4)c3)c12 | 0.0833 µM (active) |  |
| COc1ccc(CC2c3cc(OC)c(OC)cc3CC[N+]2(C)CCC(=O)OCCCCCOC(=O)CC[N+]2(C)CCc3cc(OC)c(OC)cc3C2Cc2ccc(OC)c(OC)c2)cc1OC (configuration not stated) | 1.46 µM (active) |  |
| COc1cc(C(=O)NS(=O)(=O)c2ccccc2C)ccc1Cc1cn(C)c2ccc(NC(=O)OC3CCCC3)cc12 | 11.8 µM (active) |  |
| COC(=O)Nc1ccc(-c2nc(N3CCOCC3)c3cnn(C4CCN(Cc5cccnc5)CC4)c3n2)cc1 | 0.0235 µM (active) |  |
| COc1ccc2c(OCc3nnc4ccc(-c5ccccc5)nn34)ccnc2c1 |  | 103% (inactive) |
| CCCn1c(=O)c2[nH]c(-c3cnn(Cc4cccc(C(F)(F)F)c4)c3)nc2n(CC)c1=O |  | 126% (inactive) |

Experiment: Quantitative High-Throughput drug screen in 47 multiple myeloma cell lines against the NCATS MIPE library collection: VP6_DJ cell viability assay (AID 1919867); also: nearly all actives have a fitted effect of over 40% in size;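 as to viability (% of DMSO): 100% = DMSO-only wells and 0% = wells with media alone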
Details: ATP luminescence, 48 h; series mostly up to 45.8 µM; viability (% of DMSO): at the top concentration
Summary of the method: as §1

| SMILES | Potency | viability (% of DMSO) |
| --- | --- | --- |
| CC(C)(O)c1cc2nc(-c3cnc(N)nc3)nc(N3CCOCC3)c2s1 | 0.0833 µM (active) |  |
| O=C(C=Cc1c(C(=O)O)[nH]c2cc(Cl)cc(Cl)c12)Nc1ccccc1 |  | 107% (inactive) |
| CN1CC[C@@H](c2c(O)cc(O)c3c(=O)cc(-c4ccccc4Cl)oc23)[C@@H](O)C1 | 0.0526 µM (active) |  |
| Cc1[nH]c2ccccc2c1CCNCc1ccc(C=CC(=O)NO)cc1 | 0.0187 µM (active) |  |
| CCNC(=O)Nc1ccc2ncc(Nc3ccc(C)cc3)nc2n1 | 0.662 µM (active) |  |
| COc1cccc(Nc2c(C(N)=O)cnc3c(C)cc(S(=O)(=O)c4cccc(C(=O)N(C)C)c4)cc23)c1 |  | 118% [at 23.2 µM] (inactive) |
| Cc1cc(Nc2cc(N3CCN(C)CC3)nc(C=Cc3ccccc3)n2)n[nH]1 | 15.2 µM (active) |  |
| CC(C)[C@H](C(=O)Nc1ccc(C(=O)NO)cc1)c1ccccc1 | 0.372 µM (active) |  |
| Nc1ccn([C@@H]2O[C@H](CO)[C@H](O)C2(F)F)c(=O)n1 | 0.526 µM (active) |  |
| CN(C)c1nc(Cc2ccc(NC(=O)c3ccc4ccccc4c3)cc2)nc(Cl)c1CC(=O)O |  | 101% (inactive) |
| CCCCN1CCC(CNC(=O)c2c3n(c4ccccc24)CCCO3)CC1 | 10.5 µM (active) |  |
| COC(=O)Nc1nc2ccc(C(=O)c3ccc(F)cc3)cc2[nH]1 | 0.935 µM (active) |  |
| O=C(CCCCCCC(=O)Nc1ccc([C@H]2O[C@@H](CSc3nc(-c4ccccc4)c(-c4ccccc4)o3)C[C@@H](c3ccc(CO)cc3)O2)cc1)NO | 7.43 µM (active) |  |
| Nc1ccc(S(=O)(=O)Nc2ncccn2)cc1 |  | 137% (inactive) |
| CC(=O)Nc1sc2c(c1-c1nc3ccccc3s1)CNC2 | 11.8 µM (active) |  |
| COc1cc2ncn(-c3cc(OCc4ccccc4C(F)(F)F)c(C(N)=O)s3)c2cc1OC | 18.7 µM (active) |  |
| CC(O)C1C(=O)N2C(C(=O)O)=C(SC3CNC(C(=O)N(C)C)C3)C(C)C12 (configuration not stated) | 2.64 µM (active) |  |
| COc1cc2c(Oc3ccc4[nH]c(C)cc4c3F)ncnc2cc1OCCCN1CCCC1 | 4.69 µM (active) |  |
| COc1cc(-c2nn(C3CCC(N4CCN(C(C)=O)CC4)CC3)c3ncnc(N)c23)ccc1NC(=O)c1cc2ccccc2n1C (configuration not stated) | 6.62 µM (active) |  |
| Cc1cn2c(-c3cn[nH]c3)cnc2c(Nc2ccc(C(=O)N3CCNCC3)cc2F)n1 | 8.33 µM (active) |  |
| COc1c(OCCCN2CCOCC2)ccc2c3n(c(=NC(=O)c4cnc(N)nc4)nc12)CCN3 | 0.457 µM (active) |  |
| Cc1c(Cn2c(C)nc3c(C(=O)O)cc(N4CCOCC4)cc32)cccc1C(F)(F)F | 4.18 µM (active) |  |
| NCC(=O)Nc1ccc(-n2nc(C(F)(F)F)cc2-c2ccc3c(ccc4ccccc43)c2)cc1 | 18.7 µM (active) |  |
| Cc1c(NC(=O)OC[C@@H]2COCCN2)cn2ncnc(Nc3ccc4c(cnn4Cc4cccc(F)c4)c3)c12 | 1.87 µM (active) |  |
| Cc1cnc(-c2cnc(NCCNc3ccc(C#N)cn3)nc2-c2ccc(Cl)cc2Cl)[nH]1 | 10.5 µM (active) |  |
| CS(=O)(=O)c1ccc(-c2cnc(N)c(C(=O)Nc3ccccc3)n2)cc1 |  | 101% (inactive) |
| COc1cc(C(=O)NS(=O)(=O)c2ccccc2C)ccc1Cc1cn(C)c2ccc(NC(=O)OC3CCCC3)cc12 | 16.6 µM (active) |  |
| COC(=O)Nc1ccc(-c2nc(N3CCOCC3)c3cnn(C4CCN(Cc5cccnc5)CC4)c3n2)cc1 | 0.0469 µM (active) |  |
